Drawing on PubChem BioAssay, this text covers z-score for twelve compounds.

Experiment [1] can be described thus: A549 cell viability effects, profiling panel, calcein-AM fluorescence, 48 h, basal (AID 1162). The note with it: higher = more signal.
Experiment [2] is described as follows: adipocyte viability effects, profiling panel, cell-based, 3T3-L1 adipocytes, calcein-AM fluorescence, 48 h, basal (AID 1163). The settings on record: 3T3-L1 adipocytes viability, higher = more signal.
A short description of experiment [3]: HepG2 cell viability effects, profiling panel, calcein-AM fluorescence, 48 h, basal (AID 1164). The note with it: higher = more signal.
The nature of experiment [4]: MM1S cell viability effects, profiling panel, calcein-AM fluorescence, 48 h, basal (AID 1165).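 Also: viability of MM1S multiple myeloma cells under basal unstimulated conditions.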 The settings on record: higher = more signal.
A short description of experiment [5]: basal RPMI8226 viability, no added stimulus, profiling panel, cell-based, calcein-AM fluorescence, 48 h, PK04 Diversity Set (AID 1166).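 Also: cells grown under basal conditions without added stimulus.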 The note with it: RPMI8226 myeloma viability, higher = more signal.
Experiment [6] can be described thus: basal HepG2 mitochondrial membrane potential changes, profiling panel, cell-based, JC-1 fluorescence, 24 h, 100 nL compound (AID 1167). The settings on record: higher = more signal.
Experiment [7] is described as follows: basal 3T3-L1 adipocyte mitochondrial potential changes, profiling panel, cell-based, JC-1 fluorescence, 3T3-L1 adipocytes, 24 h, 100 nL compound (AID 1168). The settings on record: JC-1 mitochondrial fluorescence, higher = more signal, called active from +8 up or from −8 down.
The nature of experiment [8]: basal RPMI8226 mitochondrial membrane potential changes, profiling panel, cell-based, JC-1 fluorescence, 24 h, 100 nL compound (AID 1169). The settings on record: RPMI8226 myeloma, JC-1 mitochondrial potential fluorescence, higher = more signal.
Experiment [9] can be described thus: basal MM1S mitochondrial membrane potential changes, profiling panel, cell-based, JC-1 fluorescence, 24 h, 100 nL compound (AID 1170). The settings on record: higher = more signal.
A short description of experiment [10]: A549 lung cancer cell viability effects, profiling panel, resazurin fluorescence, 24 h, PK04 Diversity Set (AID 1171). The settings on record: higher = more signal, called active from +8 up or from −8 down. A general note: Alamar Blue is a resazurin reagent that responds to reducing activity.

Structures are written as SMILES. Active and inactive are the calls of the source.
Also: test concentration not given here.

For the compound `COC(=O)CC=C[C@@H](C)[C@@H](C=NOC[C@@H](O)[C@H]1O[C@@H]2OC(C)(C)O[C@@H]2[C@H]1O)OC`, the z-score is 0.218 in [1]; 0.0495 in [2]; 0.0068 in [3]; -0.952 in experiment [4]; 0.216 in experiment [5]; 0.103 in experiment [6]. Further, the z-score in [7] was -0.637 (inactive); in [8], -0.199; in experiment [9] it was 0.781; in experiment [10], -0.743 (inactive).
On to `C[C@H]1CC[C@H]2C(=O)O[C@H](CO)CN2[C@@H]1c1ccc(Br)cc1`, for which the z-score in experiment [1] was 0.889; in experiment [2], -0.214; in experiment [3] it was 0.547; in experiment [4], 0.349; in [5], -0.73; in experiment [6], 0.0194. Besides, the z-score in experiment [7] was -0.526 (inactive); in experiment [8], 0.301; in experiment [9], -0.434; in [10], 0.581 (inactive).
As to `C=CC[C@@H]1C=C[C@H](ON=C2C[C@@H](O)[C@@H](O)[C@@H]3[C@@H]4C(=O)N(CC)C(=O)[C@@H]4CC[C@@H]23)[C@@H](CO)O1`, the z-score in [1] is -0.98; in experiment [2] it was 1; in experiment [3], 0.281; in experiment [4], -1.44; in experiment [5], -1.23; in [6] it was -0.495. The z-score was 0.265 (inactive) in experiment [7], 0.216 in [8], -0.354 in experiment [9] and -0.28 (inactive) in experiment [10].
As for `CON=C(C)CCN1CCCCc2nc(C)c(C)cc21`, the z-score in experiment [1] was 1.03; in [2], -0.269; in experiment [3], 0.564; in experiment [4], -0.254; in experiment [5] it was 0.371; in experiment [6], -0.955. Further, the z-score is -1.41 (inactive) in [7], -0.174 in [8], 0.289 in [9] and -0.0601 (inactive) in experiment [10].
For the compound `O=C1CCCC=C1C(O)C1CCCCC1` (stereo not given), the z-score in experiment [1] was -0.586; in experiment [2], -0.464; in experiment [3], -0.22; in [4] it was 0.766; in experiment [5], -0.241; in experiment [6], -0.86. Also, the z-score in experiment [7] is -1.15 (inactive); in experiment [8], -0.121; in experiment [9], 0.327; in experiment [10], 0.436 (inactive).
Consider `COC(=O)[C@H](C)NC(=O)CCC1CC(OC(=O)NCCc2ccc(F)cc2)CC2(CCCC(COC(=O)NCc3ccccc3)O2)O1` (stereo not given in full), for which the z-score in experiment [1] is -0.101; in [2], -0.0012; in experiment [3] it was 0.601; in experiment [4], 0.756; in experiment [5] it was -0.484; in experiment [6], 0.995. Besides, the z-score in experiment [7] was 0.553 (inactive); in experiment [8] it was 0.265; in experiment [9], -0.579; in [10] it was 0.896 (inactive).
For the compound `COC(=O)CC=C1c2ccccc2[C@H](OC)[C@H]1C`, the z-score was 0.16 in [1]; -0.116 in experiment [2]; -0.379 in experiment [3]; -0.458 in experiment [4]; -1.22 in experiment [5]; -0.8 in [6]. Moreover, the z-score is -0.272 (inactive) in experiment [7], 0.539 in [8], -0.707 in [9] and -0.397 (inactive) in experiment [10].
Regarding `COc1ccc(-c2cnnc(CCCn3ccnc3-c3ccccc3)n2)cc1`, the z-score in experiment [1] is -0.98; in [2], 1.02; in [3] it was -1.28; in experiment [4], -1.82; in [5], -2.55; in experiment [6], -1.5. Also, the z-score was -0.876 (inactive) in experiment [7], -0.87 in experiment [8], -0.543 in [9] and -3.49 (inactive) in experiment [10].
In the case of `CCN1C(=O)[C@H]2[C@H]3[C@H](O)[C@H](O)CC(=NNC(=O)OCc4ccccc4)[C@H]3CC[C@H]2C1=O`, the z-score is -0.365 in experiment [1]; 0.888 in [2]; -0.0764 in experiment [3]; -1.59 in [4]; 0.507 in experiment [5]; -0.559 in experiment [6]. Also, the z-score in experiment [7] is -0.978 (inactive); in experiment [8], 0.083; in experiment [9], 0.409; in experiment [10], -0.218 (inactive).
With `CON=C1c2cc(OC)ccc2O[C@H](c2cccc(OC)c2)[C@H]1O`, the z-score is 0.744 in experiment [1]; 0.448 in [2]; -0.743 in experiment [3]; -0.416 in [4]; 0.53 in [5]; 0.181 in experiment [6]. Also, the z-score in experiment [7] was -0.672 (inactive); in [8], -0.0443; in experiment [9] it was 1.39; in [10] it was -0.124 (inactive).
For `C[C@@H]1CC[C@H]2C(=O)OC(Cc3ccccc3)CN2[C@H]1c1ccc(Br)cc1` (stereo not given in full), the z-score in [1] is 1.47; in [2], -1.25; in experiment [3], 0.556; in [4], 0.637; in experiment [5], -0.66; in [6], 1.34. Besides, the z-score in experiment [7] is -1.43 (inactive); in [8], 0.558; in [9] it was -0.332; in experiment [10] it was 0.472 (inactive).
Take `CC(C)=NO[C@@H](C)c1cn([C@H](CO)Cc2ccccc2)nn1`: the z-score in experiment [1] is 0.308; in experiment [2], 0.343; in experiment [3], 1.17; in experiment [4] it was 0.182; in experiment [5], -0.428; in [6], 0.614. Besides, the z-score is 0.0209 (inactive) in experiment [7], 0.386 in experiment [8], 0.514 in experiment [9] and -1.35 (inactive) in [10].
